# From PMC7862700, “An all-to-all approach to the identification of sequence-specific readers for epigenetic DNA modifications on cytosine”
# What was measured:
# Assay in all cases: DAPPL (digital affinity profiling via proximity ligation, sequencing); 10 mM Tris-HCl pH 7.5, 50 mM NaCl, 1 mM DTT, 4% glycerol, room temperature, 30 min; GST-TFs on glutathione beads, 16-mer random dsDNA library, 0.1% formaldehyde crosslink after washing; high values mean tight binding
# FLI1 = biological target: T1, FLI1 (Homo sapiens, UniProt Q01543 1-452); settings: protein: recombinant; tags: N-terminal GST; dsDNA, one strand shown
# T1 sequence: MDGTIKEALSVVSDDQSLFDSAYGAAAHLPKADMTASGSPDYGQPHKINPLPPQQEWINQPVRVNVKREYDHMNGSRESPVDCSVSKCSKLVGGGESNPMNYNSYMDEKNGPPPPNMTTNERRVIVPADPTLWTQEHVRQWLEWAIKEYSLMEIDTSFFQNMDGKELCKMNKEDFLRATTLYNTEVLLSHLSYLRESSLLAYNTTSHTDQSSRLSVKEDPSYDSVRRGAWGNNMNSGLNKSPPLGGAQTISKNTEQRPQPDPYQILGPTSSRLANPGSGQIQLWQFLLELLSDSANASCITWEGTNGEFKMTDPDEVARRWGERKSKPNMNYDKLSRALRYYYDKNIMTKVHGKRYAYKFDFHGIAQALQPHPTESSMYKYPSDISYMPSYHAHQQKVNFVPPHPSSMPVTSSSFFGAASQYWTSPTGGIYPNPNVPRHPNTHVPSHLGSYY
# Procedure, shortened: (§1)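 GST fusions of human transcription factors were expressed in yeast and captured with glutathione beads. Once given DNA barcodes and pooled alongside a tag-only sample, they were incubated for 30 min at room temperature with 200 nmole of a random double-stranded 16-mer DNA library in Tris/NaCl/DTT/glycerol buffer, then washed, crosslinked (0.1% formaldehyde), proximity-ligated, PCR-amplified and sequenced on an Illumina NextSeq500. The binding signal of each hexamer is its read frequency for a factor divided by its frequency for the tag-only sample.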
# ELK1 = biological target: T2, ELK1 (Homo sapiens, UniProt P19419 1-428); settings: protein: recombinant; tags: N-terminal GST; dsDNA, one strand shown
# T2 sequence: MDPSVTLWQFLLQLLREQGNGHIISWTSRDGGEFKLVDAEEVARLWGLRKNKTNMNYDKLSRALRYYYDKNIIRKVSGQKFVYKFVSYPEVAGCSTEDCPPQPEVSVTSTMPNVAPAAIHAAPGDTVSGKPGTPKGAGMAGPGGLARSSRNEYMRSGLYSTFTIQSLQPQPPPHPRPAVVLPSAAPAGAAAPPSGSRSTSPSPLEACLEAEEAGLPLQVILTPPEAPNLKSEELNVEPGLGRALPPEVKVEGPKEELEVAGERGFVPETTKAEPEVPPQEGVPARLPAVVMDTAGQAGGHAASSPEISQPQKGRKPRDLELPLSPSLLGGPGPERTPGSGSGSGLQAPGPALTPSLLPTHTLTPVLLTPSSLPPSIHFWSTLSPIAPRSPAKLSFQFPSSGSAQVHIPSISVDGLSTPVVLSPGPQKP
# Procedure, shortened: as §1
# GABPA = biological target: T3, GABPA (Homo sapiens, UniProt Q06546 1-454); settings: protein: recombinant; tags: N-terminal GST; dsDNA, one strand shown
# T3 sequence: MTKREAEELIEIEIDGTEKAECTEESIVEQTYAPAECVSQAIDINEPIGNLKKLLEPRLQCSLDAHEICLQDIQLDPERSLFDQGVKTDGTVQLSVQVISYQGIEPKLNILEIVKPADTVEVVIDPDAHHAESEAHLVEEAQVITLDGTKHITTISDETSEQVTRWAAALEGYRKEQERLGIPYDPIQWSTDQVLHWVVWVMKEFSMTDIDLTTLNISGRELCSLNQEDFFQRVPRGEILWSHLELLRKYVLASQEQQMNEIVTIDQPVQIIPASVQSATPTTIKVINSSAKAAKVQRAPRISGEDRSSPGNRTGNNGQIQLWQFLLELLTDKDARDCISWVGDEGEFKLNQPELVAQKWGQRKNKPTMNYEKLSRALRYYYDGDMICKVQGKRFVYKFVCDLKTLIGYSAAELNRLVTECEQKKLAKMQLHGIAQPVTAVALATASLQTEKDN
# Procedure, shortened: as §1
# ERG = biological target: T4, ERG (Homo sapiens, UniProt P11308 1-479); settings: protein: recombinant; tags: N-terminal GST; dsDNA, one strand shown
# T4 sequence: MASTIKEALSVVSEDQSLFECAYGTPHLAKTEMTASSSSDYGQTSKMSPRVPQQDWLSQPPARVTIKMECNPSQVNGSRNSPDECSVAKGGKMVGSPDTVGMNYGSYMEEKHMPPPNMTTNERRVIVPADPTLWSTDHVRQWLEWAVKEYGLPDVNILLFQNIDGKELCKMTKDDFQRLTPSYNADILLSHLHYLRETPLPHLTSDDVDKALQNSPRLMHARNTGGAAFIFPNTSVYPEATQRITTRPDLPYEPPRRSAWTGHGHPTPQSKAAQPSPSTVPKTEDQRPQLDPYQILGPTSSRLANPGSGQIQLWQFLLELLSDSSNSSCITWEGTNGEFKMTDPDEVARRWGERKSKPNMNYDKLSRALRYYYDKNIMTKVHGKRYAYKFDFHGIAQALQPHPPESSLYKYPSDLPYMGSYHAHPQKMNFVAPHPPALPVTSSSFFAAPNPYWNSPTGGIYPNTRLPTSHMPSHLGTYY
# Procedure, shortened: as §1
# ELF1 = ELF1 (Homo sapiens, UniProt P32519 1-619); settings: protein: recombinant; tags: N-terminal GST; dsDNA, one strand shown
# Procedure, shortened: as §1
# EHF = biological target: T5, EHF (Homo sapiens, UniProt Q9NZC4 1-300); settings: protein: recombinant; tags: N-terminal GST; dsDNA, one strand shown
# T5 sequence: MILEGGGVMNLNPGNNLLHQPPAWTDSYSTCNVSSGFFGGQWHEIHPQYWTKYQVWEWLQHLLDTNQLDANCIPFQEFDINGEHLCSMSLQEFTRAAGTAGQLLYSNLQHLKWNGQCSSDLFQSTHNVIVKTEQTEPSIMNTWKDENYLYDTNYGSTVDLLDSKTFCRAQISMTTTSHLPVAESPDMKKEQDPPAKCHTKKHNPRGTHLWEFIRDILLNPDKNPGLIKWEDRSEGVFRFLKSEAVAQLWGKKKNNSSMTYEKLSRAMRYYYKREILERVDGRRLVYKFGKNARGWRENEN
# Procedure, shortened: as §1
# SPI1 = SPI1 (Homo sapiens, UniProt P17947 1-270); settings: protein: recombinant; tags: N-terminal GST; dsDNA, one strand shown
# Procedure, shortened: as §1
# SPIB = SPIB (Homo sapiens, UniProt Q01892 1-262); settings: protein: recombinant; tags: N-terminal GST; dsDNA, one strand shown
# Procedure, shortened: as §1
# ELK3 = biological target: T6, ELK3 (Homo sapiens, UniProt P41970 1-407); settings: protein: recombinant; tags: N-terminal GST; dsDNA, one strand shown
# T6 sequence: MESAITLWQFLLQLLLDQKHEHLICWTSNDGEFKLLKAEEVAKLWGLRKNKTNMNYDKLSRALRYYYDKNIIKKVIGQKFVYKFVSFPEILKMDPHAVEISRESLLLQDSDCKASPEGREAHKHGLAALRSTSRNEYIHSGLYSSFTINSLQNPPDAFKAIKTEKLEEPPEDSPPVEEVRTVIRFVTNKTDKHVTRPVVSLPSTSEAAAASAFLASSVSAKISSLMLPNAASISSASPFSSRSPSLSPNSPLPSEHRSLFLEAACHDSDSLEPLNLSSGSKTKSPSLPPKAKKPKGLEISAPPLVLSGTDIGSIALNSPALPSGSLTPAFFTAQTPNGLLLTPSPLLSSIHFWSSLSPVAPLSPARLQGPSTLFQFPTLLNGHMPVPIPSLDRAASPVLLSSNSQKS
# Procedure, shortened: as §1
# FEV = biological target: T7, FEV (Homo sapiens, UniProt Q99581 1-238); settings: protein: recombinant; tags: N-terminal GST; dsDNA, one strand shown
# T7 sequence: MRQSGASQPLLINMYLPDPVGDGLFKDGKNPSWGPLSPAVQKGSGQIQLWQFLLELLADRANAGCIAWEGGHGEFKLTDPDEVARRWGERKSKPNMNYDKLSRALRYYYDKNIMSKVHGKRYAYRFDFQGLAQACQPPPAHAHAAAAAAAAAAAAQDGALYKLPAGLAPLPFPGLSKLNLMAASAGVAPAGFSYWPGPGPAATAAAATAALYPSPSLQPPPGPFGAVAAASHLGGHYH
# Procedure, shortened: as §1
# ETV5 = ETV5 (Homo sapiens, UniProt P41161 1-510); settings: protein: recombinant; tags: N-terminal GST; dsDNA, one strand shown
# Procedure, shortened: as §1
# HSF1 = HSF1 (Homo sapiens, UniProt Q00613 1-529); settings: protein: recombinant; tags: N-terminal GST; chain copies: 3; dsDNA, one strand shown
# Procedure, shortened: as §1
# SPIC = biological target: T8, SPIC (Homo sapiens, UniProt Q8N5J4 1-248); settings: protein: recombinant; tags: N-terminal GST; dsDNA, one strand shown
# T8 sequence: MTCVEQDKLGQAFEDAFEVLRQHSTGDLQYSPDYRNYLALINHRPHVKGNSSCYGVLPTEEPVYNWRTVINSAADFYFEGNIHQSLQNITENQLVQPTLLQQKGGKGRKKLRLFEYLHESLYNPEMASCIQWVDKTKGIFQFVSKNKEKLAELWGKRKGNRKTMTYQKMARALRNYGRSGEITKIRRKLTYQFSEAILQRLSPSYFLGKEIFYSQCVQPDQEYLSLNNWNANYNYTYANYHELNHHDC
# Procedure, shortened: as §1
# ELF4 = ELF4 (Homo sapiens, UniProt Q99607 1-663); settings: protein: recombinant; tags: N-terminal GST; dsDNA, one strand shown
# Procedure, shortened: as §1
# ELK4 = biological target: T9, ELK4 (Homo sapiens, UniProt P28324-2 1-405); settings: protein: recombinant; tags: N-terminal GST; dsDNA, one strand shown
# T9 sequence: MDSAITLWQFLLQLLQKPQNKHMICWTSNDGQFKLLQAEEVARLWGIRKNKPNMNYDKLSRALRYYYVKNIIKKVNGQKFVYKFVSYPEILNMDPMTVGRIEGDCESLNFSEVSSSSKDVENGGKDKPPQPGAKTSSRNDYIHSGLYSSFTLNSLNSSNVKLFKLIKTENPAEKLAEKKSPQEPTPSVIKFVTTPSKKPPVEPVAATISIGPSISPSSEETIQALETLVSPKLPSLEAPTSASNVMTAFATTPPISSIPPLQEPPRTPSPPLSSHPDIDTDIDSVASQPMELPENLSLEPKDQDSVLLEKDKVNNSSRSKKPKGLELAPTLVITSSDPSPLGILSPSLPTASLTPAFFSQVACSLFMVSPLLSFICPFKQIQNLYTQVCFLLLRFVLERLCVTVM
# Procedure, shortened: as §1
# ETV2 = biological target: T10, ETV2 (Homo sapiens, UniProt O00321 1-342); settings: protein: recombinant; tags: N-terminal GST; dsDNA, one strand shown
# T10 sequence: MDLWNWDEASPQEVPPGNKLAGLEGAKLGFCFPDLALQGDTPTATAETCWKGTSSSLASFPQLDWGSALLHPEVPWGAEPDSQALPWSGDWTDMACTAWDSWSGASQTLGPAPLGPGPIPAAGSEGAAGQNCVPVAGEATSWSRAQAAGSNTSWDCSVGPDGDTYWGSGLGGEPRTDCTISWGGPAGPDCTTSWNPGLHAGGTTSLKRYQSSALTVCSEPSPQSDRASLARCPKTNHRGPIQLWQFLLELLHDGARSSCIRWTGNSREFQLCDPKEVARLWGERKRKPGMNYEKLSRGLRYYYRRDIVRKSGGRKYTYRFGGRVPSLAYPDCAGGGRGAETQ
# Procedure, shortened: as §1
# ELF3 = biological target: T11, ELF3 (Homo sapiens, UniProt P78545 1-371); settings: protein: recombinant; tags: N-terminal GST; dsDNA, one strand shown
# T11 sequence: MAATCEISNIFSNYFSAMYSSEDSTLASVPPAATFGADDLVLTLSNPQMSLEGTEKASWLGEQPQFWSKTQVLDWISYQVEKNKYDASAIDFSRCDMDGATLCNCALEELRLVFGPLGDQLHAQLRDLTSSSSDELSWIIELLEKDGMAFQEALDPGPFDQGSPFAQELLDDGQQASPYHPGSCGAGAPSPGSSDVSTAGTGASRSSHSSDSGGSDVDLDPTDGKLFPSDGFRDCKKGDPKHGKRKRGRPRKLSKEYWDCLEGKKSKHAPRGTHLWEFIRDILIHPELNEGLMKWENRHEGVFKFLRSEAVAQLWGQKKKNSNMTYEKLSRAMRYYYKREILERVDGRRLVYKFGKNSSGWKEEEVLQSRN
# Procedure, shortened: as §1
# CRX = CRX (Homo sapiens, UniProt O43186 1-299); settings: protein: recombinant; tags: N-terminal GST; dsDNA, one strand shown
# Procedure, shortened: as §1
# ETV1 = ETV1 (Homo sapiens, UniProt P50549 1-477); settings: protein: recombinant; tags: N-terminal GST; dsDNA, one strand shown
# Procedure, shortened: as §1
# CRX, sequence (O43186 whole entry): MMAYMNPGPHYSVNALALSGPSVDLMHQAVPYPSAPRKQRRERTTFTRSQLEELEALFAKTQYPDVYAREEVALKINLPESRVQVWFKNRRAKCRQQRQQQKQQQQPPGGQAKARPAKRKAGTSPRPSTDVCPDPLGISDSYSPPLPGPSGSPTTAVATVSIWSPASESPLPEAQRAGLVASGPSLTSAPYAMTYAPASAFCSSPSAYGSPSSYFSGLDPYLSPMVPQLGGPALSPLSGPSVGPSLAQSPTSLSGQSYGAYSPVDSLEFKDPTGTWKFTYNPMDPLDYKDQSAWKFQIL
# ELF1, sequence (P32519 whole entry): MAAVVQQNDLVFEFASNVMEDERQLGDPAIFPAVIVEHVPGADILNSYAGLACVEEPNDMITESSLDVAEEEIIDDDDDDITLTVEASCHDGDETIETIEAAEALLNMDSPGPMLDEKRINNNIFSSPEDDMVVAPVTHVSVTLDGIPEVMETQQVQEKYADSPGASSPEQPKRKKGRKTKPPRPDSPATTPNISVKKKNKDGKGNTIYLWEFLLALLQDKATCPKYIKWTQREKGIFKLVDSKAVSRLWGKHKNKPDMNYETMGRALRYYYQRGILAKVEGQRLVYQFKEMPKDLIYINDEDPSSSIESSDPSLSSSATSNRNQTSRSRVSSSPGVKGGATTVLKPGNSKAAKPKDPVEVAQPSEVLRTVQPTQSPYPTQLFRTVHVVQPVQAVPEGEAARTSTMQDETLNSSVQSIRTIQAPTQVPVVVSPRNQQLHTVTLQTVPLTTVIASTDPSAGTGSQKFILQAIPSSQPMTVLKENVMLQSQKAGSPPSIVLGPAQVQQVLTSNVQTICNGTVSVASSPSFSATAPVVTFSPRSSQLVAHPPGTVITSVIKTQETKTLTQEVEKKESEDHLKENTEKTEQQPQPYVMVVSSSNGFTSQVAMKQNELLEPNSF
# ETV1, sequence (P50549 whole entry): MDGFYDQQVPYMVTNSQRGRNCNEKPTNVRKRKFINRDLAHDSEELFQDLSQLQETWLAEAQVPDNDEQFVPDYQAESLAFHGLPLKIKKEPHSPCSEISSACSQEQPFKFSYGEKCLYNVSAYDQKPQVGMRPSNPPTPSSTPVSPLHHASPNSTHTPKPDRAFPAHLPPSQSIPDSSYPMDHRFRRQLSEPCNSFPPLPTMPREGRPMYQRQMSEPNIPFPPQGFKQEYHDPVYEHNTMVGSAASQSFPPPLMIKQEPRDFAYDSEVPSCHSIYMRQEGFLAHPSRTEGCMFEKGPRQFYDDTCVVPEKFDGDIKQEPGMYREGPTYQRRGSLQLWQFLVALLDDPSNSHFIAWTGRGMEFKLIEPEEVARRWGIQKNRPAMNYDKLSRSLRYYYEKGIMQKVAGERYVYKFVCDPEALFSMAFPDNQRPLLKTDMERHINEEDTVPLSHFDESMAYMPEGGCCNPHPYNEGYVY
# HSF1, sequence (Q00613 whole entry): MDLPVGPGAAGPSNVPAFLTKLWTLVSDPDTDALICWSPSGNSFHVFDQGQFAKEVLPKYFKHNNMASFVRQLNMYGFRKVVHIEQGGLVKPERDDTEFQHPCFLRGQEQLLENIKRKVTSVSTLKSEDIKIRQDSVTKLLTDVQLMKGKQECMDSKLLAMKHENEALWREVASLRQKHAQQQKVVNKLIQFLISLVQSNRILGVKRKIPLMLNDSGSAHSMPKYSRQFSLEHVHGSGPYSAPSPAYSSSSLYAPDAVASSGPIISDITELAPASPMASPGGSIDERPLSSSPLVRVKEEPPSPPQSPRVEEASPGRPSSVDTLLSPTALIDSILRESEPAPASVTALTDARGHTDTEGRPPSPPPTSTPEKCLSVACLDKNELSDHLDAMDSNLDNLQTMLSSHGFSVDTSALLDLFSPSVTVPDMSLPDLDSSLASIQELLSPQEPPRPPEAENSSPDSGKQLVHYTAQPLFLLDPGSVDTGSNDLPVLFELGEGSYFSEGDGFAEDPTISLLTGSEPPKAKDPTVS
# ETV5, sequence (P41161 whole entry): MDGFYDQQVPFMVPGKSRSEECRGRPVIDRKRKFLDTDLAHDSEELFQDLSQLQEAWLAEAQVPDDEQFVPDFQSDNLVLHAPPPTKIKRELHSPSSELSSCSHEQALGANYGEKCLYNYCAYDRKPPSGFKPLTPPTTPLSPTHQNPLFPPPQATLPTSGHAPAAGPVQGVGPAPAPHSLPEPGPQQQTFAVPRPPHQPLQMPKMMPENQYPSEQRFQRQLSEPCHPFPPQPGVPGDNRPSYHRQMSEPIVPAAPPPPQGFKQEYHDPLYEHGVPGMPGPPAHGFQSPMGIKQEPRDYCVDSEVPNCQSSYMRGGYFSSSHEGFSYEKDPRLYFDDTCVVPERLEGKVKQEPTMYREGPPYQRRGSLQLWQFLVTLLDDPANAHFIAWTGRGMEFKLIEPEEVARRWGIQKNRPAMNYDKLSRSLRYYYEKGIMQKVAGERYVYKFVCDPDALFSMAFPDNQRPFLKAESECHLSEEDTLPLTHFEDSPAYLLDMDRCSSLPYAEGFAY
# ELF4, sequence (Q99607 whole entry): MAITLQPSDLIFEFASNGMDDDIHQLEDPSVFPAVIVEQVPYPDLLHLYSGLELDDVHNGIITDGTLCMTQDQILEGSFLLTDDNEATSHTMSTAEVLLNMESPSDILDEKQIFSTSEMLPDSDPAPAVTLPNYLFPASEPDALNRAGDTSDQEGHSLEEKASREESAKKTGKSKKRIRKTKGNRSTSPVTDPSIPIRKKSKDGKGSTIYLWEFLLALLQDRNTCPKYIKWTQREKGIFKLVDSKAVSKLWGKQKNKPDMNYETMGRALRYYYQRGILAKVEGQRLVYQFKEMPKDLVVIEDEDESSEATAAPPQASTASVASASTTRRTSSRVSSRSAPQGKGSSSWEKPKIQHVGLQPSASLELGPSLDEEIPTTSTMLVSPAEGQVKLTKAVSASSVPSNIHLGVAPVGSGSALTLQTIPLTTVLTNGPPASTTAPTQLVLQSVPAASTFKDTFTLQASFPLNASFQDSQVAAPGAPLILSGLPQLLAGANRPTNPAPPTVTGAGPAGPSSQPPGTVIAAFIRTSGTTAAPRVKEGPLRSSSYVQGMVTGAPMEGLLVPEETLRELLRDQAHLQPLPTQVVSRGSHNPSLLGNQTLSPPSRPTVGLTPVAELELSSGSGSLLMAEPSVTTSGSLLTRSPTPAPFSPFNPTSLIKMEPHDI
# SPIB, sequence (Q01892 whole entry): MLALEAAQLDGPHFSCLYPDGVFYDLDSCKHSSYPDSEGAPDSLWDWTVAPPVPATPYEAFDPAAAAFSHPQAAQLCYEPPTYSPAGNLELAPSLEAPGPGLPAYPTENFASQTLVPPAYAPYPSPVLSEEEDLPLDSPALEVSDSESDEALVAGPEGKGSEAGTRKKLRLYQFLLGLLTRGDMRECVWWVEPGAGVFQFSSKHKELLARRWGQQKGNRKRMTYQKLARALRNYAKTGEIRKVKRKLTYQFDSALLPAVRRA
sequence,measurement,setting,value
CTACAT,binding signal,FLI1,"1.43 fold enrichment (6-mer frequency, TF over GST control)"
same,binding signal,ELK1,"1.4 fold enrichment (6-mer frequency, TF over GST control)"
same,binding signal,GABPA,"1.44 fold enrichment (6-mer frequency, TF over GST control)"
same,binding signal,ERG,"1.32 fold enrichment (6-mer frequency, TF over GST control)"
same,binding signal,ELF1,"1.38 fold enrichment (6-mer frequency, TF over GST control)"
same,binding signal,EHF,"1.28 fold enrichment (6-mer frequency, TF over GST control)"
same,binding signal,SPI1,"1.38 fold enrichment (6-mer frequency, TF over GST control)"
same,binding signal,SPIB,"1.5 fold enrichment (6-mer frequency, TF over GST control)"
same,binding signal,ELK3,"1.43 fold enrichment (6-mer frequency, TF over GST control)"
same,binding signal,FEV,"1.44 fold enrichment (6-mer frequency, TF over GST control)"
same,binding signal,ETV5,"1.45 fold enrichment (6-mer frequency, TF over GST control)"
same,binding signal,HSF1,"1.17 fold enrichment (6-mer frequency, TF over GST control)"
same,binding signal,SPIC,"1.51 fold enrichment (6-mer frequency, TF over GST control)"
same,binding signal,ELF4,"1.37 fold enrichment (6-mer frequency, TF over GST control)"
same,binding signal,ELK4,"1.33 fold enrichment (6-mer frequency, TF over GST control)"
same,binding signal,ETV2,"1.31 fold enrichment (6-mer frequency, TF over GST control)"
same,binding signal,ELF3,"1.28 fold enrichment (6-mer frequency, TF over GST control)"
same,binding signal,CRX,"1.11 fold enrichment (6-mer frequency, TF over GST control)"
same,binding signal,ETV1,"1.41 fold enrichment (6-mer frequency, TF over GST control)"
